Measurements published in PubChem BioAssay (NCI).
About 79,000 compounds went through this panel and 15% of them were active in at least one assay; those are over-represented in the sample as a whole. The source made the active and inactive calls. No stated cut-off is given here; in the data, active means growth inhibition above about 70%; inactive means the rest.

Assays:
[1] = NCI Yeast Anticancer Drug Screen. Data for the mec2-1 strain (AID 157); conditions: S. cerevisiae mec2-1 strain, stronger effect = higher value
Summary of the method: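 mec2-1 yeast strain, carrying an alteration in DNA damage repair or cell cycle control, was exposed to compounds; growth inhibition was measured relative to vehicle-treated controls.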

[2] = NCI Yeast Anticancer Drug Screen. Data for the rad14 strain (AID 159);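 further: 0% = growth of vehicle-treated control cultures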; conditions: S. cerevisiae rad14 strain growth inhibition, stronger effect = higher value
Summary of the method: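 Test compounds were applied to a repair-deficient yeast strain. Its growth was then compared with that of cultures given vehicle alone, and inhibition was expressed relative to those controls.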

[3] = NCI Yeast Anticancer Drug Screen. Data for the sgs1 mgt1 strain (AID 161);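 further: 0% = growth of cultures given vehicle only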; conditions: S. cerevisiae sgs1 mgt1 strain, stronger effect = higher value
Summary of the method: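 Compounds are added to genetically altered yeast, and growth is compared with cultures given vehicle alone to give percent inhibition.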

[4] = NCI Yeast Anticancer Drug Screen. Data for the CLN2oe strain (AID 163);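 further: 0% = growth of vehicle-only control cultures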; conditions: S. cerevisiae CLN2oe strain, stronger effect = higher value
Summary of the method: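 Yeast cells carrying a defined cell-cycle control alteration were exposed to test compounds. Growth inhibition was scored against vehicle-treated control cultures.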

[5] = NCI Yeast Anticancer Drug Screen. Data for the cln2 rad14 strain (AID 165);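 further: 0% = growth equal to vehicle treated cultures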; conditions: S. cerevisiae cln2 rad14 strain, stronger effect = higher value
Summary of the method: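 Yeast carrying cln2 and rad14 alterations (cell cycle control and DNA damage repair) were exposed to compounds. Growth inhibition was measured against vehicle-treated controls.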

[6] = NCI Yeast Anticancer Drug Screen. Data for the bub3 strain (AID 167); conditions: S. cerevisiae bub3 mutant strain, stronger effect = higher value
Summary of the method: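 Yeast carrying a defined mutation is treated with each compound, and growth is compared with that of vehicle-exposed cells to give inhibition.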

[7] = NCI Yeast Anticancer Drug Screen. Data for the mlh1 strain (AID 171);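 further: 0% = growth of vehicle-treated control cultures of the same strain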; conditions: S. cerevisiae mlh1 strain growth inhibition, stronger effect = higher value
Summary of the method: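 Yeast carrying a defined genetic alteration in DNA damage repair or cell cycle control were exposed to test compounds. Growth inhibition was measured relative to vehicle-treated controls.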

[8] = NCI Yeast Anticancer Drug Screen. Data for the mlh1 rad18 strain (AID 175); conditions: S. cerevisiae mlh1 rad18 strain growth inhibition, stronger effect = higher value
Summary of the method: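 Growth inhibition of the yeast strain was measured after compound exposure and expressed relative to vehicle-treated controls. The strain carries defined defects in DNA damage repair.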

[9] = NCI Yeast Anticancer Drug Screen. Data for the rad18 strain (AID 177); conditions: S. cerevisiae rad18 mutant growth inhibition, stronger effect = higher value
Summary of the method: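 Yeast carrying a defined DNA damage repair alteration were exposed to compounds. Growth inhibition was expressed relative to vehicle-treated controls.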

[10] = NCI Yeast Anticancer Drug Screen. Data for the rad52 strain (AID 147);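 further: 0% = growth of vehicle-treated control cultures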; conditions: S. cerevisiae rad52 mutant growth inhibition, stronger effect = higher value
Summary of the method: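 Yeast strain carrying a DNA damage repair alteration was exposed to test compounds. Growth inhibition was measured relative to vehicle-treated controls.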

[11] = NCI Yeast Anticancer Drug Screen. Data for the wt1 strain (AID 149);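 further: 0% = growth of vehicle-treated wt1 cultures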; conditions: S. cerevisiae wt1 strain (SPY 50644) growth inhibition, stronger effect = higher value
Summary of the method: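 wt1 yeast, compound-treated; % growth inhibition vs vehicle control.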

[12] = NCI Yeast Anticancer Drug Screen. Data for the rad50EPP+ strain (AID 151);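 further: 0% = growth of vehicle-treated control cultures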; conditions: S. cerevisiae rad50 mutant strain, stronger effect = higher value
Summary of the method: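 Yeast strain carrying rad50 alteration (rad50EPP+) exposed to compounds; growth inhibition measured relative to vehicle-treated controls.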

[13] = NCI Yeast Anticancer Drug Screen. Data for the rad50 strain (AID 155);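 further: 0% = growth of vehicle-only cultures of the same strain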; conditions: S. cerevisiae rad50 strain growth inhibition, stronger effect = higher value
Summary of the method: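 Genetically altered yeast (DNA repair pathway); compound treatment; growth inhibition vs vehicle ctrl.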

[14] = NCI Yeast Anticancer Drug Screen. Data for the wt2 strain (AID 169);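 further: 0% = growth of vehicle-treated yeast cultures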; conditions: S. cerevisiae wt2 strain growth inhibition, stronger effect = higher value
Summary of the method: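 Yeast cells were exposed to test compounds, and growth inhibition was measured relative to vehicle-treated controls.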

[15] = NCI Yeast Anticancer Drug Screen. Data for the sgs1 strain (AID 173);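 further: 0% = growth of vehicle-only control cultures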; conditions: S. cerevisiae sgs1 mutant, stronger effect = higher value
Summary of the method: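 Yeast mutant strains carrying defined defects in DNA damage repair or cell cycle control were exposed to test compounds. Growth inhibition was scored against vehicle-treated controls.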

[16] = NCI Yeast Anticancer Drug Screen. Data for the mgt1 strain (AID 153); conditions: S. cerevisiae mgt1 mutant growth inhibition, stronger effect = higher value
Summary of the method: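 Yeast mgt1 strain (DNA repair/cell-cycle alteration panel) exposed to compounds; growth inhibition measured relative to vehicle-treated controls.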

[17] = at 5.0 µM (retest, dose inferred, filed as 0.5)
[18] = at 50.0 µM (retest, dose inferred, filed as 5.0)

Measured: growth inhibition

C[C@@](O)(/C=C/[C@H]1CC=CC(=O)O1)[C@@H](C[C@@H](O)\C=C/C=C\C=C\CO)OP(=O)(O)O
inactive: [2]; at 1.2 µM 9% | [2]; at 3.7 µM 13% | [2]; at 11.0 µM 11% | [2]; at 33.0 µM 50% | [3]; [17] 17% | [3]; [18] 60% | [4]; at 1.2 µM 46% | [4]; at 3.7 µM 26% | [4]; at 11.0 µM 25% | [4]; at 33.0 µM 54% | [5]; [17] 5% | [5]; [18] 17% | [5]; at 50.0 µM 42.6% | [6]; at 1.2 µM 29% | [6]; at 3.7 µM 45% | [6]; [17] 34% | [6]; at 11.0 µM 63% | [7]; at 1.2 µM 21% | [7]; at 3.7 µM 20% | [7]; at 11.0 µM 34% | [7]; at 33.0 µM 61% | [8]; [17] -2% | [8]; [18] 48% | [8]; at 50.0 µM 19.3% | [9]; at 1.2 µM 40% | [9]; at 3.7 µM 34% | [9]; at 11.0 µM 41% | [9]; at 33.0 µM 54%
active: [1]; at 100.0 µM 84% | [2]; at 100.0 µM 94% | [3]; at 50.0 µM 73% | [4]; at 100.0 µM 82% | [6]; at 33.0 µM 86% | [6]; [18] 91% | [6]; at 50.0 µM 86.1% | [6]; at 100.0 µM 93% | [7]; at 100.0 µM 88% | [9]; at 100.0 µM 84%

CCc1c(Cl)c(C)cc(O)c1Cl
inactive: [10]; at 1.2 µM 4% | [10]; at 3.7 µM -9% | [10]; at 11.0 µM 8% | [10]; at 33.0 µM 22% | [11]; at 1.2 µM -31% | [11]; at 3.7 µM -18% | [11]; at 11.0 µM -33% | [11]; at 33.0 µM -33% | [12]; at 1.2 µM -27% | [12]; at 3.7 µM -13% | [12]; at 11.0 µM 8% | [12]; at 33.0 µM 42% | [13]; at 1.2 µM -27% | [13]; at 3.7 µM -30% | [13]; [17] 38% | [13]; at 11.0 µM -27% | [13]; at 33.0 µM 23% | [1]; at 1.2 µM -10% | [1]; at 3.7 µM 1% | [1]; [17] 46% | [1]; at 11.0 µM 5% | [1]; at 33.0 µM 12% | [2]; at 1.2 µM -8% | [2]; at 3.7 µM -46% | [2]; at 11.0 µM -19% | [2]; at 33.0 µM 4% | [3]; [17] -26% | [3]; [18] 46% | [4]; at 1.2 µM -7% | [4]; at 3.7 µM -18% | [4]; at 11.0 µM -4% | [4]; at 33.0 µM 6% | [5]; [17] 32% | [5]; [18] 44% | [6]; at 1.2 µM -8% | [6]; at 3.7 µM -19% | [6]; [17] 3% | [6]; at 11.0 µM -7% | [6]; at 33.0 µM 20% | [6]; [18] 53% | [14]; at 1.2 µM -35% | [14]; at 3.7 µM -30% | [14]; at 11.0 µM -26% | [14]; at 33.0 µM -9% | [7]; at 1.2 µM 6% | [7]; at 3.7 µM -7% | [7]; at 11.0 µM 12% | [7]; at 33.0 µM 19% | [15]; at 1.2 µM -4% | [15]; at 3.7 µM -4% | [15]; at 11.0 µM 5% | [15]; at 33.0 µM 33% | [8]; [17] 35%
active: [10]; at 100.0 µM 96% | [11]; at 100.0 µM 72% | [12]; at 100.0 µM 89% | [13]; [18] 91% | [13]; at 50.0 µM 91.4% | [13]; at 100.0 µM 94% | [1]; [18] 94% | [1]; at 50.0 µM 84.7% | [1]; at 100.0 µM 93% | [2]; at 100.0 µM 90% | [3]; at 50.0 µM 86.2% | [4]; at 100.0 µM 75% | [5]; at 50.0 µM 77.2% | [6]; at 50.0 µM 92.6% | [6]; at 100.0 µM 85% | [14]; at 100.0 µM 92% | [7]; at 100.0 µM 82% | [15]; at 100.0 µM 91% | [8]; [18] 85% | [8]; at 50.0 µM 89.5%

O=[N+]([O-])c1ccc(N/N=C/Cc2ccccc2)c([N+](=O)[O-])c1
active: [6]; [18] 74%
inactive: [10]; at 1.2 µM -3% | [10]; at 3.7 µM -4% | [10]; at 11.0 µM -2% | [10]; at 33.0 µM 2% | [10]; at 100.0 µM 2% | [11]; at 1.2 µM -1% | [11]; at 3.7 µM -2% | [11]; at 11.0 µM -3% | [11]; at 33.0 µM -6% | [11]; at 100.0 µM -12% | [16]; at 1.2 µM -2% | [16]; at 3.7 µM 1% | [16]; at 11.0 µM -1% | [16]; at 33.0 µM -2% | [16]; at 100.0 µM 13% | [13]; at 1.2 µM 0% | [13]; at 3.7 µM -2% | [13]; [17] 5% | [13]; at 11.0 µM 4% | [13]; at 33.0 µM 8% | [13]; [18] 20% | [13]; at 50.0 µM -3.75% | [13]; at 100.0 µM -2% | [1]; at 1.2 µM -4% | [1]; at 3.7 µM -1% | [1]; [17] 1% | [1]; at 11.0 µM 2% | [1]; at 33.0 µM 6% | [1]; [18] 12% | [1]; at 50.0 µM 30.8% | [1]; at 100.0 µM 4% | [2]; at 1.2 µM -5% | [2]; at 3.7 µM -2% | [2]; at 11.0 µM 2% | [2]; at 33.0 µM 7% | [2]; at 100.0 µM 3% | [3]; [17] 3% | [3]; [18] 45% | [3]; at 50.0 µM 25% | [4]; at 1.2 µM -3% | [4]; at 3.7 µM 1% | [4]; at 11.0 µM 4% | [4]; at 33.0 µM 0% | [4]; at 100.0 µM -1% | [5]; [17] 7% | [5]; [18] -3% | [5]; at 50.0 µM -7.05% | [6]; at 1.2 µM 2% | [6]; at 3.7 µM 2% | [6]; [17] 9% | [6]; at 11.0 µM 12% | [6]; at 33.0 µM 27% | [6]; at 50.0 µM 67.2% | [6]; at 100.0 µM 39% | [14]; at 1.2 µM 4% | [14]; at 3.7 µM 5% | [14]; at 11.0 µM 5% | [14]; at 33.0 µM 6% | [14]; at 100.0 µM 5% | [7]; at 1.2 µM -4% | [7]; at 3.7 µM -5% | [7]; at 11.0 µM 0% | [7]; at 33.0 µM 6% | [7]; at 100.0 µM 11% | [15]; at 1.2 µM -4% | [15]; at 3.7 µM -1% | [15]; at 11.0 µM 2% | [15]; at 33.0 µM 9% | [15]; at 100.0 µM 22% | [8]; [17] 1% | [8]; [18] 29% | [8]; at 50.0 µM 12.1% | [9]; at 1.2 µM -2% | [9]; at 3.7 µM 3% | [9]; at 11.0 µM 11% | [9]; at 33.0 µM 17% | [9]; at 100.0 µM 21%
